Data from the supplement of paper PMC10849652.
The full data set covers some 7,900 targets. This sample favours those with a hit. About 0.6% of all pairs of compound and target were hits. A number with no mark means an inactive call.

How the values were obtained:
Experiment in all cases: log2 fold change, soluble protein after heating vs DMSO (PISA); higher = thermal stabilisation; K562 cells, 10 uM, 30 min; active = over 0.2 and 3.5 SD of the protein, either way, in both replicates (recomputed)
erlotinib = compound: C#Cc1cccc(Nc2ncnc3cc(OCCOC)c(OCCOC)cc23)c1 [erlotinib]
In short: (§1)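 Values are thermal stability changes relative to control samples and are taken from duplicates. They are stated as log2 fold changes. Before quantification by TMTpro 16plex LC-MS/MS with equalised channel sums, K562 cells at 2×10^6 cells/mL were treated with 10 μM compound for 30 min, heated in aliquots for 3 min across 48°C-58°C, pooled, extracted in PBS with 0.5% NP-40 at 4°C, and centrifuged at 21,000xg for 90 min to give the soluble supernatant.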

[1] = compound: C/C(=N\NC(=O)C1=CC(=CC=C1)S(=O)(=O)N2CCOCC2)/C3=C(C=CC(=C3)Cl)O
In short: as §1

[2] = compound: C1=CC(=C(C=C1Cl)C2=NC3=NC=CN=C3C(=N2)NC4=CC=NC=C4)F
In short: as §1

[3] = compound: C1=CC(=CC=C1C2=NC3=C(N2)C=C(C=C3)C(=O)N)OC4=CC=C(C=C4)Cl
In short: as §1

[4] = compound: C1=CC2=C(C=CC(=C2)/C=C\3/C(=O)NC(=NCC4=CC=CS4)S3)N=C1
In short: as §1

[5] = compound: C1=CC2=NC=CN=C2C=C1/C=C/3\C(=O)NC(=O)S3
In short: as §1

[6] = compound: C1=CC=C(C=C1)C2=NC(=C(N2)C3=CC=NC=C3)C4=CC(=C(C=C4)Cl)O
In short: as §1

[7] = compound: C1=CC=C2C(=C1)C3=NNC4=CC=CC(=C43)C2=O
In short: as §1

[8] = compound: C1CCN(C1)C(=O)NC2=CC=CC(=C2)NC3=NC=C(C(=N3)NCCC4=CN=CN4)Br
In short: as §1

[9] = compound: C1CN(CCC1(CC2=CC=C(C=C2)Cl)N)C3=NC=NC4=C3C=CN4
In short: as §1

IRAK-1-4 Inhibitor I = compound: C1COCCN1CCN2C3=CC=CC=C3N=C2NC(=O)C4=CC(=CC=C4)[N+](=O)[O-] [IRAK-1-4 Inhibitor I]
In short: as §1

ibrutinib = compound: C=CC(=O)N1CCC[C@@H](n2nc(-c3ccc(Oc4ccccc4)cc3)c3c(N)ncnc32)C1 [ibrutinib]
In short: as §1

[10] = compound: CC(=O)c1cnc2ccc(-c3cc(Cl)c(O)c(Cl)c3)nc2c1N[C@H]1CC[C@H](CN(C)C)CC1
In short: as §1

ralimetinib = compound: CC(C)(C)Cn1c(N)nc2ccc(-c3[nH]c(C(C)(C)C)nc3-c3ccc(F)cc3)nc21 [ralimetinib]
In short: as §1

[11] = compound: CC(C)(O)CC(=O)NCCn1ccc2ncnc(Nc3ccc(Oc4cccc(C(F)(F)F)c4)c(Cl)c3)c21
In short: as §1

[12] = compound: CC(C)C1=C2N=C(C=C(N2N=C1)NCC3=CC=CC=C3)NCCCCCCN
In short: as §1

[13] = compound: CC(C)C[C@@H](C=O)NC(=O)[C@H](CC(C)C)NC(=O)[C@H](CC(C)C)NC(=O)OCc1ccccc1
In short: as §1

pinometostat = compound: CC(C)N(C[C@H]1O[C@@H](n2cnc3c(N)ncnc32)[C@H](O)[C@@H]1O)[C@H]1C[C@@H](CCc2nc3cc(C(C)(C)C)ccc3[nH]2)C1 [pinometostat]
In short: as §1

[14] = compound: CC1=C(C(CC(=O)N1)C2=CC=C(C=C2)C(F)(F)F)C(=O)NC3=C(C=C4C(=C3)C=NN4)F
In short: as §1

[15] = compound: CC1=C(C2=C(C=C1)C(=O)C3=CC=CC=C3N2CCCN)C
In short: as §1

Sequence of UniProt Q9UKL6 (Q9UKL6 whole entry, looked up): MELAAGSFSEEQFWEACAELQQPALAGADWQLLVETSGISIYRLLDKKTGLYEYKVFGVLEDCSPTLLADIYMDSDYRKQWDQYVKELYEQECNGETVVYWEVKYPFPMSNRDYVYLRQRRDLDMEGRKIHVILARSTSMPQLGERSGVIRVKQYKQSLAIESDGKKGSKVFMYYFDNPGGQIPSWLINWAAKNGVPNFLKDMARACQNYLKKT
Sequence of UniProt Q8IWE5 (Q8IWE5 whole entry, looked up): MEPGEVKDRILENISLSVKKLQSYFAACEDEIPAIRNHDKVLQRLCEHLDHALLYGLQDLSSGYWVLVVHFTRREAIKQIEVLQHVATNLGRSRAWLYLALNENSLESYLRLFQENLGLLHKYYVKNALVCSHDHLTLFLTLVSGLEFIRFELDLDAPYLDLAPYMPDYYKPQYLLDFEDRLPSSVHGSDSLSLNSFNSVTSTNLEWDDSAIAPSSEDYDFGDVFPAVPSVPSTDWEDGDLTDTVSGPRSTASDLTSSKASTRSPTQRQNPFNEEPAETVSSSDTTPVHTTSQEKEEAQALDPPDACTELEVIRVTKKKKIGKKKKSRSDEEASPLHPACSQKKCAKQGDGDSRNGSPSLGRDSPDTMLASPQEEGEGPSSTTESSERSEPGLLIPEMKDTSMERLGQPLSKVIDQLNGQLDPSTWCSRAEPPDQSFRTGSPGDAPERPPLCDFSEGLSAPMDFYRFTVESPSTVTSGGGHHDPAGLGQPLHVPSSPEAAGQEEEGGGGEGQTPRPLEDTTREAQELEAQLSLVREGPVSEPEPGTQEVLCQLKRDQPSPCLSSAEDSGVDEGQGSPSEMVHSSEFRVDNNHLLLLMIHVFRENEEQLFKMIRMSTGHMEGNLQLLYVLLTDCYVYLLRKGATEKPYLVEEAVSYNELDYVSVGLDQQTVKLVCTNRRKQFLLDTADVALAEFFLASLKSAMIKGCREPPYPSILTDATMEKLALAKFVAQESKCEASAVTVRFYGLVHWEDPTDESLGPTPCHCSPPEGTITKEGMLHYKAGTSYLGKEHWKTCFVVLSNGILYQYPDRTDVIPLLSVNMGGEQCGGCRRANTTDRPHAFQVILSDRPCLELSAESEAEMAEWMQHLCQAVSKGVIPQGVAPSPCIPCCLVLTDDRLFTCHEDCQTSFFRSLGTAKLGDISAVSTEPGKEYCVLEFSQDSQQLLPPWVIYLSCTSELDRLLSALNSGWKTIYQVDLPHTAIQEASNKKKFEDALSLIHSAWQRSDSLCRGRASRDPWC
Sequence of UniProt O43164 (O43164 whole entry, looked up): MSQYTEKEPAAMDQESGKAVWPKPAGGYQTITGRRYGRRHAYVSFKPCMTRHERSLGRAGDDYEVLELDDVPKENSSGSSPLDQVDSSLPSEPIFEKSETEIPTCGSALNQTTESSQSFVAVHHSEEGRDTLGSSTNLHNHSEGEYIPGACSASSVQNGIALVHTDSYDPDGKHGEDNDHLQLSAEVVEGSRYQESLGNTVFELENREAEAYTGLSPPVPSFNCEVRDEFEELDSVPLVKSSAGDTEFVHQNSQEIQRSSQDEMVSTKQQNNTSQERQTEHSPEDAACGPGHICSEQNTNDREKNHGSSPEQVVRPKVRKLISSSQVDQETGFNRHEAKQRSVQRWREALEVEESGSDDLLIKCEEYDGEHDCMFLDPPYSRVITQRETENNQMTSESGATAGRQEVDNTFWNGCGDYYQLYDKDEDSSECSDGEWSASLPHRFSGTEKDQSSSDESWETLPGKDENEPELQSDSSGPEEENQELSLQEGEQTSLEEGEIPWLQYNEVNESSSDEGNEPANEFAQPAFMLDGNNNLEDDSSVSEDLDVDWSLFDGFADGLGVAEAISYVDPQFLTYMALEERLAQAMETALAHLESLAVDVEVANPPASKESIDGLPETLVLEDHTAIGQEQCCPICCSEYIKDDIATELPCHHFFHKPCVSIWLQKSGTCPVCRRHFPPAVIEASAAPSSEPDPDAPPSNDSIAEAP
Sequence of UniProt Q8WUM4 (Q8WUM4 whole entry, looked up): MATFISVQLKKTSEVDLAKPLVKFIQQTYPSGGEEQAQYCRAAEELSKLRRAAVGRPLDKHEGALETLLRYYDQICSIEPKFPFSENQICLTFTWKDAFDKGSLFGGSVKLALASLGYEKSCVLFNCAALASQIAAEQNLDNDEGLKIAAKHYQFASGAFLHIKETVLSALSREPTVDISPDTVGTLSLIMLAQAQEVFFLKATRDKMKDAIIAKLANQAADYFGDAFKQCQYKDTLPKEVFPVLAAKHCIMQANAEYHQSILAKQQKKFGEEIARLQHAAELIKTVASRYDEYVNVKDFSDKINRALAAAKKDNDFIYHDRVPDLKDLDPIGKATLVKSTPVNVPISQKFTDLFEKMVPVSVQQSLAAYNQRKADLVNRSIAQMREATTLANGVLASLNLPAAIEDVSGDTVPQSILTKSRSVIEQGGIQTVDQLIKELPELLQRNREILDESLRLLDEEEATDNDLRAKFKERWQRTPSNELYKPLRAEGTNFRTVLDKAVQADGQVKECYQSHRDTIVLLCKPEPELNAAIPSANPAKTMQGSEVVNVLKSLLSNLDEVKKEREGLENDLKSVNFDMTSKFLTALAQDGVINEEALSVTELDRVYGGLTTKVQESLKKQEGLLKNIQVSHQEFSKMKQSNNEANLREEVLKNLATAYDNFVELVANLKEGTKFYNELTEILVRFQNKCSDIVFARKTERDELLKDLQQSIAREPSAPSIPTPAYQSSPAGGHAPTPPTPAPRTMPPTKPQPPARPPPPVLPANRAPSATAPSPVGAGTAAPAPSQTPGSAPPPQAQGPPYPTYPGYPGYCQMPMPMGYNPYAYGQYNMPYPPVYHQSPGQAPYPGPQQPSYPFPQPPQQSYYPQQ
Sequence of UniProt Q9NR22 (Q9NR22 whole entry, looked up): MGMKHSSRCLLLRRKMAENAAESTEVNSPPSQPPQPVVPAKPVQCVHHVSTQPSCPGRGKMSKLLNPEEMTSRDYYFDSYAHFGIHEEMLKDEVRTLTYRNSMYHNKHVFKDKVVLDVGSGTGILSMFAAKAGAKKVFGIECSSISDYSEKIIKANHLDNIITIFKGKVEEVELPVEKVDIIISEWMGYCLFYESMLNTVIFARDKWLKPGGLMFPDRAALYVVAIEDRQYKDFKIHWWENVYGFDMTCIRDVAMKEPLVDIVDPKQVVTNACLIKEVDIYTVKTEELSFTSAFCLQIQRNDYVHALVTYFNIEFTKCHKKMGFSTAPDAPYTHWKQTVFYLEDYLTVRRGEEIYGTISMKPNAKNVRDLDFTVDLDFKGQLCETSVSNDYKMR
Sequence of UniProt O15530 (O15530 whole entry, looked up): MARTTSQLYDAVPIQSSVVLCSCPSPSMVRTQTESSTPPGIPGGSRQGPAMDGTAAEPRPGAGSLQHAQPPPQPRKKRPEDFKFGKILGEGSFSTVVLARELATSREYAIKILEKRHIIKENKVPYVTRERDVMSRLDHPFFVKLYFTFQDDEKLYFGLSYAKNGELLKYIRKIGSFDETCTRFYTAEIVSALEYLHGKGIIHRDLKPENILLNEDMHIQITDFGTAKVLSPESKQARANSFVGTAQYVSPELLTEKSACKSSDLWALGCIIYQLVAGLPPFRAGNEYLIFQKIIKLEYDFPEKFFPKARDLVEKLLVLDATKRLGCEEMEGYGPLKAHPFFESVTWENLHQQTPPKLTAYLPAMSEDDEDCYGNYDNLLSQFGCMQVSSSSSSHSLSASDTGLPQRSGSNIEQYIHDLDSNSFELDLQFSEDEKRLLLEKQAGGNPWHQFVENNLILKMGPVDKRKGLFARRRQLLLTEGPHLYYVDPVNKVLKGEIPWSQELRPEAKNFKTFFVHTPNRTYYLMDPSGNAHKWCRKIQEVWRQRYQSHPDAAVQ
Sequence of UniProt O75340 (O75340 whole entry, looked up): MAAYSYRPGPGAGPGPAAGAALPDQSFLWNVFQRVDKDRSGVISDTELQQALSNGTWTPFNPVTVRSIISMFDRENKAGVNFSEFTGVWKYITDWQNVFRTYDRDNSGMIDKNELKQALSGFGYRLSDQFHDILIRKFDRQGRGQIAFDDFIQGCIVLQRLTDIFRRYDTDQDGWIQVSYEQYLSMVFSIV
Sequence of UniProt Q8NEB9 (Q8NEB9 whole entry, looked up): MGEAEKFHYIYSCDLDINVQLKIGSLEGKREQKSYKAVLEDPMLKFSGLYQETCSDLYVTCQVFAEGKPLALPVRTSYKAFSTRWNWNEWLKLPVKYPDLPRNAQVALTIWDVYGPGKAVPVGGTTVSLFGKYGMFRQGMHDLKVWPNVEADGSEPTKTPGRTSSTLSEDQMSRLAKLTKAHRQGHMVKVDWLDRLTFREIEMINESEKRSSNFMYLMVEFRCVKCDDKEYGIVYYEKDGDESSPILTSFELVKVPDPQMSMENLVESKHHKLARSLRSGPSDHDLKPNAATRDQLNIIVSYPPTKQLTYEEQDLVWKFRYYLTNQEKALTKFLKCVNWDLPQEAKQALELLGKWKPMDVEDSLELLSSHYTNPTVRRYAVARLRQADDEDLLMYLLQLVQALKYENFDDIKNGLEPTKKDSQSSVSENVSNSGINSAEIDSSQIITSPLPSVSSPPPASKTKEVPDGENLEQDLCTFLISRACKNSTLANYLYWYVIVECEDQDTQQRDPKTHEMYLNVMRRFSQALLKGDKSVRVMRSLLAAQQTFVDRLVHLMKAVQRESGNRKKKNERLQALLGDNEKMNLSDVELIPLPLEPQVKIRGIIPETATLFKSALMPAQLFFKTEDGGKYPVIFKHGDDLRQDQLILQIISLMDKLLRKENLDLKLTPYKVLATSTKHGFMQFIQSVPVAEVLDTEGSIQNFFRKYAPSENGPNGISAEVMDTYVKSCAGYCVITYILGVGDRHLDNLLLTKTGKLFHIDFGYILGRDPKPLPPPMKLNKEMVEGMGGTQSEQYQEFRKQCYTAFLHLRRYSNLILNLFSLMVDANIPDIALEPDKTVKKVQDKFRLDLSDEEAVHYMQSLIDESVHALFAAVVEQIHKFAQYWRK

Target | log2 fold change (erlotinib) | log2 fold change [1] | log2 fold change [2] | log2 fold change [3] | log2 fold change [4] | log2 fold change [5] | log2 fold change [6] | log2 fold change [7] | log2 fold change [8] | log2 fold change [9] | log2 fold change (IRAK-1-4 Inhibitor I) | log2 fold change (ibrutinib) | log2 fold change [10] | log2 fold change (ralimetinib) | log2 fold change [11] | log2 fold change [12] | log2 fold change [13] | log2 fold change (pinometostat) | log2 fold change [14] | log2 fold change [15]
PPP2R5C isoform 5 (UniProt Q13362) | 0.028 | 0.021 | 0.015 | -0.014 | 0.009 | -0.036 | 0.004 | 0.047 | -0.018 | -0.002 | -0.023 | 0.041 | -0.059 | -0.044 | -0.072 | -0.061 | 0.031 | 0.011 | 0.005 | -0.018
PPT1 (UniProt P50897) | 0.01 | -0.011 | 0.018 | -0.003 | 0.04 | 0.007 | 0.01 | 0.024 | 0.036 | -0.009 | 0.041 | 0.049 | 0.008 | -0.072 | 0.039 | -0.406 (active) | 0.048 | -0.036 | 0.018 | -0.06
PRKAR1B (UniProt P31321) | -0.027 | -0.056 | -0.036 | 0.013 | 0.205 | 0.282 | -0.006 | 0.102 | 0.086 | -0.077 | 0.005 | 0.004 | -0.112 | 0.143 | -0.013 | -0.11 | 0.007 | 0.105 | -0.079 | -0.104
PIK3C3 (UniProt Q8NEB9) | -0.005 | -0.004 | -0.157 | -0.005 | 0.011 | 0.087 | -0.007 | 0.048 | -0.024 | 0.06 | -0.012 | -0.005 | 0.058 | 0.082 | 0.002 | -0.003 | 0.035 | 0.14 | -0.021 | 0.013
PJA2 (UniProt O43164) | -0.006 | -0.047 | -0.049 | 0.018 | 0.003 | 0.071 | -0.061 | -0.112 | -0.024 | -0.009 | 0.061 | 0.023 | 0.091 | -0.004 | -0.02 | -0.013 | 0.169 | -0.005 | 0.05 | -0.308 (active)
PDCD6IP (UniProt Q8WUM4) | 0.162 | 0.167 | 0.045 | -0.044 | 0.122 | 0.014 | 0.031 | 0.043 | -0.095 | -0.122 | -0.156 | -0.11 | -0.039 | 0.046 | -0.198 | -0.327 | 0.019 | 0.084 | 0.015 | 0.044
PDCD6 (UniProt O75340) | -0.006 | 0.038 | 0.066 | 0.004 | 0.034 | 0.02 | -0.061 | 0.029 | 0.024 | -0.048 | 0.021 | -0.05 | -0.029 | -0.048 | -0.097 | -0.156 | 0.018 | 0.005 | 0.014 | -0.034
PTPA (UniProt Q15257) | 0.022 | 0.034 | 0.069 | 0.127 | -0.01 | 0.01 | 0.022 | 0.029 | -0.037 | -0.013 | 0.016 | -0.027 | -0.003 | -0.02 | -0.022 | -0.01 | -0.028 | -0.044 | 0.016 | -0.011
POLR2K (UniProt P53803) | -0.081 | 0.021 | -0.037 | 0.127 | -0.017 | 0.097 | -0.1 | -0.105 | 0.005 | 0.022 | -0.041 | 0.003 | 0.059 | -0.093 | 0.028 | 0.429 (active) | 0.093 | -0.092 | -0.02 | 0.027
PCTP (UniProt Q9UKL6) | 0.035 | -0.04 | 0.065 | 0.046 | 0.057 | 0.076 | 0.012 | 0.002 | 0.049 | -0.035 | -0.009 | -0.018 | 0.054 | -0.081 | -0.091 | -0.266 (active) | -0.012 | -0.013 | 0.04 | 0.005
PGGHG (UniProt Q32M88) | 0.059 | 0.114 | 0.024 | 0.002 | -0.44 (active) | 0.048 | -0.049 | -0.248 | -0.225 | 0.119 | 0.018 | 0.045 | -0.013 | 0.136 | 0.05 | 0.044 | 0.008 | -0.054 | -0.124 | -0.027
PRMT8 (UniProt Q9NR22) | -0.008 | 0.03 | 0.159 | -0.067 | 0.099 | -0.005 | 0.122 | 0.042 | 0.012 | 0.028 | 0.045 | -0.004 | -0.012 | 0.098 | -0.014 | 0.001 | -0.073 | 0.026 | -0.027 | 0.101
PLEKHM2 (UniProt Q8IWE5) | 0.228 | 0.07 | 0.034 | -0.03 | 0.075 | 0.069 | 0.082 | -0.065 | -0.005 | -0.066 | -0.018 | -0.073 | -0.085 | 0.162 | 0.016 | -0.034 | -0.102 | -0.042 | -0.069 | 0.016
PRCP (UniProt P42785) | -0.028 | 0.013 | 0.049 | -0.025 | -0.052 | 0.014 | -0.019 | -0.001 | 0.038 | 0.052 | 0.04 | 0.012 | 0.014 | -0.01 | -0.072 | -0.077 | -0.025 | -0.006 | 0.012 | -0.101
PCK2 (UniProt Q16822) | 0.025 | -0.224 (active) | 0.108 | -0.009 | 0.038 | -0.016 | -0.023 | 0.072 | -0.018 | -0.001 | -0.029 | 0.021 | -0.013 | -0.059 | -0.019 | 0.063 | 0.035 | -0.011 | -0.005 | 0.053
PDPK1 (UniProt O15530) | 0.02 | 0.083 | 0.026 | 0.064 | 0.068 | -0.029 | 0.045 | 0.007 | 0.087 | 0.028 | 0.019 | -0.043 | -0.346 (active) | -0.067 | -0.087 | -0.134 | 0.015 | 0.001 | 0.035 | 0.027
